# Results reported in PubChem BioAssay (NCATS).
# Unmarked numbers belong to inactive results. Results filed as inconclusive are left out. The source made the active and inactive calls. Unless noted, the call rests on the fitted dose curve; in most records, active means well fitted curve in either direction with a large enough effect (not every such curve was filed as active); inconclusive means small, poorly fitted or top-dose-only effect, or another doubt; inactive means flat fitted curve, though single readings scatter.
# Assays:
# [1] = AP1 Signaling Pathway (AID 357); settings: ME-180 AP-1-bla reporter, EGF-induced, beta-lactamase ratio, 5 h; at 17.2 µM (top of the series) unless noted; further: on the % scale 0 is the no-effect control and ±100 the full control effect
# Outline: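 ME-180 cells with beta-lactamase reporter under AP-1 response element, stimulated with EC50 EGF; compounds tested in titration series, 5 h at 37 °C. CCF4 substrate added 2.5 h at room temperature; 460/530 nm emission ratio gave %activity and AC50.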
# [2] = NFAT Signaling Pathway (AID 444); settings: Jurkat NFAT-bla M1, carbachol, beta-lactamase ratio, 5 h; at 17.2 µM (top of the series) unless noted;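 further: carbachol stimulus at about its EC50 of 1 µM final; on the % scale 0 is the no-effect control and ±100 the full control effect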
# Outline: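 Jurkat cells with NFAT-driven β-lactamase reporter and co-expressed M1 receptor, stimulated with carbachol (final 1 uM, ~EC50), compound titration, 5 h at 37 °C. CCF4 loaded 1 h at RT; 460/530 nm ratio gave %activity and AC50.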
# [3] = Stat Signaling Pathway (AID 446); settings: ME-180 SIE beta-lactamase reporter, IL-6 stimulated, 5 h; at 17.2 µM (top of the series) unless noted;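 further: ME-180 cervical cancer cells given 40 pM IL-6 alongside compound; SIE-controlled beta-lactamase reporter measured as 460/530 nm FRET emission ratio; on the % scale 0 is the no-effect control and ±100 the full control effect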
# Outline: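 Normalization used AC90 stimulation (300 pM IL-6) and AC90 inhibition (125 nM pan-JAK inhibitor at 40 pM IL-6). The underlying signal is SIE-driven beta-lactamase in ME-180 cells after 5 h IL-6 exposure with compound.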
# [4] = target: Glucocorticoid receptor (Homo sapiens) (UniProt P04150); experiment: GR-GFP Redistribution (AID 450;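 active means compounds whose dose series gives a full or clear partial fitted curve of increased nuclear translocation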; further: potency means the concentration at half of the fitted maximal effect)
# Sequence of Glucocorticoid receptor (Homo sapiens) (P04150 whole entry, looked up): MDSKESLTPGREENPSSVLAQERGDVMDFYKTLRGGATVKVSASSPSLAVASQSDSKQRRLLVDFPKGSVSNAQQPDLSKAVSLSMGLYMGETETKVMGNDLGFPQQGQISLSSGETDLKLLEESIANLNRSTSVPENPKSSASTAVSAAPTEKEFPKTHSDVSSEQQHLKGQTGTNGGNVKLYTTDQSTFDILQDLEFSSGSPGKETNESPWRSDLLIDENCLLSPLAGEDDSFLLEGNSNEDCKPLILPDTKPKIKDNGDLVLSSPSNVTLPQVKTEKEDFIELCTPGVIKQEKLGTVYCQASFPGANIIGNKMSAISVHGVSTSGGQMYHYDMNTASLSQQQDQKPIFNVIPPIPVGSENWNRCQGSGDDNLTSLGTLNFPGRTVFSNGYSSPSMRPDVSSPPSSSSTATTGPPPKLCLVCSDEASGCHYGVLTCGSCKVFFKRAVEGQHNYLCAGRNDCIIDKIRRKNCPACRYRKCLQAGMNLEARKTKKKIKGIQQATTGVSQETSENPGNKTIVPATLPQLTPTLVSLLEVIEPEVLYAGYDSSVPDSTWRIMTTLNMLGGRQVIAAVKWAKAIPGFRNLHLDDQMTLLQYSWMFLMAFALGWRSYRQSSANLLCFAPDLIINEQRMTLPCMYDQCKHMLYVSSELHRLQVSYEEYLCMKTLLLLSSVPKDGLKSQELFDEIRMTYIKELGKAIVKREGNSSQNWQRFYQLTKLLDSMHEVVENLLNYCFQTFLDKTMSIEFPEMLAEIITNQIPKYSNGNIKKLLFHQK
# [5] = qHTS Assay for Identification of Small Molecule Agonists for Hypoxia Response Element Signaling Pathway (AID 914; active means well fitted activation curve with a large enough effect in the signal ratio, with a control signal flat, not every such curve was filed as active; the % refers to the signal ratio; further: potency means the concentration at half of the fitted maximal effect; on activation: % of control where 0% means no effect); settings: ME-180 (cervical carcinoma) HRE-bla reporter, beta-lactamase ratio, CoCl2, 17 h; activation: active compounds read high
# Outline: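 Cells were plated overnight, pin-dosed with compound in a titration series, co-stimulated with EC50 CoCl2 and incubated 17 hours at 37 degrees Celsius. CCF4 substrate was then loaded, and AC50 values came from the 460nm/530nm ratio.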
# [6] = target: 3',5'-cyclic-AMP phosphodiesterase 4B (Homo sapiens) (UniProt Q07343); experiment: qHTS Assay for Inhibitors of PDE-IV (AID 607; active means well fitted activation curve with a large enough effect in the main read-out, with a control signal flat, not every such curve was filed as active; further: % of control where 0% means no effect)
# Sequence of 3',5'-cyclic-AMP phosphodiesterase 4B (Homo sapiens) (Q07343 whole entry, looked up): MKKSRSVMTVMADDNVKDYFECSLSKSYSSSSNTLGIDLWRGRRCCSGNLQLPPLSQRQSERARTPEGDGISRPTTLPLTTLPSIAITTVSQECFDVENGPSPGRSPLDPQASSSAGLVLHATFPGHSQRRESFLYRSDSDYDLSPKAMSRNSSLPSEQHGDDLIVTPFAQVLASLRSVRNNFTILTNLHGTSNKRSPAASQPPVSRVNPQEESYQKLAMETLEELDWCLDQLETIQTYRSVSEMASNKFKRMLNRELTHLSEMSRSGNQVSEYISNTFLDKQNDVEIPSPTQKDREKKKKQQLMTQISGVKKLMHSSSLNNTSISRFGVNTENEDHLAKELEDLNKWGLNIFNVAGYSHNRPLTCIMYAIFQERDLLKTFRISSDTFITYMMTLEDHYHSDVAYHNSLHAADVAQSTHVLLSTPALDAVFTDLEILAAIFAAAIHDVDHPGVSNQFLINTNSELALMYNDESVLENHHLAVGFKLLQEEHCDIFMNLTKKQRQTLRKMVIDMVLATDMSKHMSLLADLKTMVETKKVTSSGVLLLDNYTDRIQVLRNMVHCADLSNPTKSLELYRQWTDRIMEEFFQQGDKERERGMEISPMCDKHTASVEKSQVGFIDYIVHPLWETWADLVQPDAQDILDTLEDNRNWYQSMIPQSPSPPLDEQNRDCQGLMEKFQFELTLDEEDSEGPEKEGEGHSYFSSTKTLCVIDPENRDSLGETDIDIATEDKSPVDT
# Outline: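 HEK293 ACTOne cells with CNG channel (1000/well), endogenous PDE4; membrane potential dye, compounds up to 22.9 uM final. Fluorescence Ex 535/Em 590; RO 20-1724 (100 uM final) as reference.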
# [7] = target: Guanine nucleotide-binding protein G(i) subunit alpha-1 (Homo sapiens) (UniProt P63096); experiment: qHTS Assay for Inhibitors of RGS12 GoLoco Motif Activity (Green Fluorophore) (AID 879; active means well fitted curve in the direction sought with a large enough effect; an effect the other way counts as inactive or inconclusive;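 further: 0% = labeled peptide with Gαi1 and full inhibition = labeled peptide alone without protein; negative values mean loss of peptide binding seen as reduced polarization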)
# Sequence of Guanine nucleotide-binding protein G(i) subunit alpha-1 (Homo sapiens) (P63096 whole entry, looked up): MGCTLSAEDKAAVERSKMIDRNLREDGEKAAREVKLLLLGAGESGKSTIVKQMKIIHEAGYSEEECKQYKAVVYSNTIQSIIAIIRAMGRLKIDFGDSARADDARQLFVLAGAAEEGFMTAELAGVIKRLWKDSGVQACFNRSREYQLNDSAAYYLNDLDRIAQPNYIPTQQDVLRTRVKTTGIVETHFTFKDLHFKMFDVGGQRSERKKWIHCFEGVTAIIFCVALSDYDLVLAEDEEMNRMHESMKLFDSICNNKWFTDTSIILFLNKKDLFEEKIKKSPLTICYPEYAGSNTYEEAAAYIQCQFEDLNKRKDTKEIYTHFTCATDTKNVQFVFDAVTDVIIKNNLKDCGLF
# Outline: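 A drop in FITC polarization marked displacement of the FITC-tagged RGS12 GoLoco peptide (10 nM) from Gαi1 (50 nM). Compounds were incubated 10 min at room temperature in Tris pH 7.5 buffer containing 150 mM NaCl, 0.1 mM GDP and 0.05% NP40; unlabeled peptide titration served as control.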
# [8] = qHTS Assay for Identification of Small Molecule Agonists for Thrombopoietin (TPO) Signaling Pathway (AID 917; active means well fitted curve in the direction sought with a large enough effect; an effect the other way counts as inactive or inconclusive; further: on the % scale 0 is the no-effect control and ±100 the full control effect)
# Outline: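 Cell-based luciferase reporter screen. Mouse Ba/F3 line stably expressing human TPO receptor; IL-3 removed overnight before plating. Co-treatment with compound and EC50 TPO (26 pM), 24 hrs at 37 C, then luminescence.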
# [9] = target: Muscarinic acetylcholine receptor M1 (Rattus norvegicus) (UniProt P08482); experiment: qHTS Assay for Antagonists of Acetylcholine Muscarinic M1 Receptor: Measurement of IP-One Response (AID 944; active means well fitted curve in the direction sought with a large enough effect; an effect the other way counts as inactive or inconclusive; further: nearly all actives have a fitted effect of over 75% in size)
# Sequence of Muscarinic acetylcholine receptor M1 (Rattus norvegicus) (P08482 whole entry, looked up): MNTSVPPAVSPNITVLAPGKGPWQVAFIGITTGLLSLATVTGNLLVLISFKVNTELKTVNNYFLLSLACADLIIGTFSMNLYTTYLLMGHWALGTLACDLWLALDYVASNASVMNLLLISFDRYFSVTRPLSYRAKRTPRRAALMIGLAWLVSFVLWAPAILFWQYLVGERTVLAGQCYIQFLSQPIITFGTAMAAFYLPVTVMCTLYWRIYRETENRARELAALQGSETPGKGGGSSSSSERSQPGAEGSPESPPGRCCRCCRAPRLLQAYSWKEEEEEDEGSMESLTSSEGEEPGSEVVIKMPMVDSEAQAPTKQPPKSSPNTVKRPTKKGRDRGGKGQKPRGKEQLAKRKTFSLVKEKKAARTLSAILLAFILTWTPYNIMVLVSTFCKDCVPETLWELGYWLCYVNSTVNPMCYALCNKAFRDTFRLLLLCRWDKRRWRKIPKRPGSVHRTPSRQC
# Outline: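 IP1 accumulation measured via TR-FRET between d2-IP1 and Eu-cryptate anti-IP1 antibody after carbachol (200 nM, EC80) stimulation for 30 min; rat M1-transfected CHO cells received compound 10 min before agonist.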
# [10] = target: Pyruvate kinase (Leishmania mexicana) (UniProt Q27686); experiment: qHTS Validation Assay for Inhibitors of Leishmania Mexicana Pyruvate Kinase (AID 945; active means well fitted curve in the direction sought with a large enough effect; an effect the other way counts as inactive or inconclusive;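 further: 0% = DMSO only neutral control wells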)
# Sequence of Pyruvate kinase (Leishmania mexicana) (Q27686 2-499 E452W): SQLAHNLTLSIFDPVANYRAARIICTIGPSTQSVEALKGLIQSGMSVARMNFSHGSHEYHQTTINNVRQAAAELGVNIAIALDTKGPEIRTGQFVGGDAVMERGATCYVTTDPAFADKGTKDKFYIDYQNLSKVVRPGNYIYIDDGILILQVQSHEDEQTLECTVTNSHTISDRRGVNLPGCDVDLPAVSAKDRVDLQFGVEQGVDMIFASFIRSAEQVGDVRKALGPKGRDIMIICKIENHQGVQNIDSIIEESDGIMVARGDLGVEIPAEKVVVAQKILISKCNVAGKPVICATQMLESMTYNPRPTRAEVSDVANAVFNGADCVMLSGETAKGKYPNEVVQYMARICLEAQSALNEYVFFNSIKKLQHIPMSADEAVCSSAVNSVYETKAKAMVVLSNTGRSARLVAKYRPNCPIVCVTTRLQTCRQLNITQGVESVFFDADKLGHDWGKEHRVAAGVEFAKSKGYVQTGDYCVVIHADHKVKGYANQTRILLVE
# Outline: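 The enzyme is a highly purified E451W mutant of LmPYK used at 0.2 nM. It converts 0.5 mM PEP and 0.1 mM ADP over 1 h at room temperature; product ATP is quantified by luciferase luminescence relative to DMSO controls.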
# [11] = target: Pyruvate kinase PKM (Homo sapiens) (UniProt P14618); experiment: qHTS Assay for Activators of Human Muscle Pyruvate Kinase (AID 954; active means well fitted curve in the direction sought with a large enough effect, not every such curve was filed as active;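 further: 0% = uninhibited enzyme and -100% = no enzyme or full thiadiazolimine inhibition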)
# Sequence of Pyruvate kinase PKM (Homo sapiens) (P14618 whole entry, looked up): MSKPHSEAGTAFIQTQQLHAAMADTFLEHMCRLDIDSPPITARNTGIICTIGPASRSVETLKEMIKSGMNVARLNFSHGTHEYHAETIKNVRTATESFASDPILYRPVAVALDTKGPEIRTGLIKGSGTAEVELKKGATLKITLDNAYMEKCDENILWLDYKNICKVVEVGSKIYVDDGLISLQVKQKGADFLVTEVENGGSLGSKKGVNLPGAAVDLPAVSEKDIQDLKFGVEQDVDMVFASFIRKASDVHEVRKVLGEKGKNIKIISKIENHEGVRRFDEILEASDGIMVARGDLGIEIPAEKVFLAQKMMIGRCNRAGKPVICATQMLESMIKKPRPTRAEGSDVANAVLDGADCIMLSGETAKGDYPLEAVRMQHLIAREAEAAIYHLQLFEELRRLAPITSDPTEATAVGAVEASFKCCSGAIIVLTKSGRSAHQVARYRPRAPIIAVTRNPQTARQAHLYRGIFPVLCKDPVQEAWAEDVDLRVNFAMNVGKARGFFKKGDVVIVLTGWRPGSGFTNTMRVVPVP
# Outline: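 Compound pinned into substrate mix (0.5 mM PEP, 0.1 mM ADP), then 0.1 nM PKM2 added; 1 h, RT. Stop/detection luciferase reagent added, luminescence read. Normalized to no-inhibition and no-enzyme or reference-inhibitor controls.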
# [12] = target: Alpha-galactosidase A (Homo sapiens) (UniProt P06280); experiment: Counterscreen for Glucocerebrosidase Inhibitors: qHTS Assay for Human alpha-Galactosidase at pH 4.5 (AID 992; active means well fitted curve in the direction sought with a large enough effect; an effect the other way counts as inactive or inconclusive; further: 0% is about no effect)
# Sequence of Alpha-galactosidase A (Homo sapiens) (P06280 whole entry, looked up): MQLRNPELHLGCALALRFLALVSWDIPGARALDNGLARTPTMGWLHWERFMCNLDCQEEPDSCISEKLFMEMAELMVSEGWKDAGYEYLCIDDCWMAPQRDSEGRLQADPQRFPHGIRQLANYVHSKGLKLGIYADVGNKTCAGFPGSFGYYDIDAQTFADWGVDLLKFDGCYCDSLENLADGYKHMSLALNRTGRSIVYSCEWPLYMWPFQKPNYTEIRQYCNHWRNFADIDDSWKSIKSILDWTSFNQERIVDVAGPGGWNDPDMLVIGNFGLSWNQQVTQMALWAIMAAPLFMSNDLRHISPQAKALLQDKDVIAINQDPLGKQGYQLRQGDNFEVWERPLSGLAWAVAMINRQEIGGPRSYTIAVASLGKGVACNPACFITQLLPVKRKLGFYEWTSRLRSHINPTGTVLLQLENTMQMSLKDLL
# Outline: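 Steps: enzyme (2 nM final), then compound across 0.7 nM to 77 uM, then 80 uM fluorogenic galactopyranoside substrate; incubate 20 min at room temperature; quench at pH 10; measure fluorescence at 365/440 nm.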
# [13] = target: alpha-glucosidase (Oryza sativa, rice) (UniProt Q653V4); experiment: Counterscreen for Glucocerebrosidase Inhibitors: qHTS Assay for Rice alpha-Glucosidase at pH 5.0 (AID 997; active means well fitted curve in the direction sought with a large enough effect; an effect the other way counts as inactive or inconclusive;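 further: 0% = full activity with enzyme and -100% = basal without enzyme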)
# Outline: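 Endpoint fluorogenic assay at pH 5.0: compounds (0.7 nM to 77 uM) titrated against 4 nM rice enzyme and 400 uM 4-MU-alpha-glucoside for 20 min at room temperature; NaOH/glycine stop, read ex 365/em 440 nm, Hill-fitted AC50.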
smiles,measurement,setting,value
CCOc1ccc(NC(=O)c2nn(C)cc2Br)cc1,"activity change, negative = inhibition",[1],1.01%
same,"activity change, negative = inhibition",[2],4.54%
same,"activity, negative = inhibition",[3],3.62%
same,Potency,[4],> 20.6 µM
same,activation,[5],5.55%
Cc1cc(OCC(=O)Nn2cnnc2)ccc1Br,"activity change, negative = inhibition",[1],11.6%
same,"activity change, negative = inhibition",[2],-7.1%
same,"activity, negative = inhibition",[3],4.67%
same,Potency,[4],> 20.6 µM
same,activation,[5],8.36%
CC1(C)CC(=O)c2cc(C(=O)N3CCCC(C)(C)C3)c(=O)n(-c3ccccc3)c2C1,"activity change, negative = inhibition",[1],8.53%
same,"activity change, negative = inhibition",[2],-0.00696%
same,"activity, negative = inhibition",[3],-7.18%
same,Potency,[4],> 20.6 µM
same,Potency,[5],3.98 µM (active)
Cc1c(N2C(=O)SC(CC(=O)O)C2=O)c(=O)n(-c2ccccc2)n1C (configuration not stated),"activity change, negative = inhibition",[1],-20.4%
same,"activity change, negative = inhibition",[2],10.6%
same,Potency,[4],> 20.6 µM
COc1ccc(CCn2c(=N)c(C#N)cc3c(=O)n4ccccc4nc32)cc1,"activity change, negative = inhibition",[1],-1.65%
same,"activity change, negative = inhibition",[2],-0.836%
same,"activity, negative = inhibition",[3],3.03%
same,activation,[5],22.3%
CCN1CCC[C@@H]1CNC(=O)c1c(O)c(Cl)cc(Cl)c1OC,"activity change, negative = inhibition",[1],10.6% [at 38 µM]
same,"activity change, negative = inhibition",[2],2.12% [at 38 µM]
same,"activity, negative = inhibition",[3],-20.4% [at 38 µM]
same,Potency,[6],inactive
same,outcome,[7],inactive
same,Potency,[8],inactive
same,Potency,[9],inactive
same,Potency,[10],inactive
same,outcome,[11],inactive
same,outcome,[12],inactive
same,outcome,[13],inactive
CCN(CC)CCN1C(=O)C(O)=C(C(=O)c2cc3ccccc3o2)C1c1cccnc1 (configuration not stated),"activity change, negative = inhibition",[1],4.98%
same,"activity change, negative = inhibition",[2],-3.08%
same,"activity, negative = inhibition",[3],2.38%
same,Potency,[4],> 20.6 µM
same,activation,[5],11.5%
Clc1ccc(SCc2cn3ccsc3n2)cc1,"activity change, negative = inhibition",[1],-22.5%
same,"activity change, negative = inhibition",[2],9.85%
same,Potency,[4],> 20.6 µM
Cn1c(=O)cc(NCc2ccccc2)[nH]c1=O,"activity change, negative = inhibition",[1],15%
same,"activity change, negative = inhibition",[2],-6.77%
same,Potency,[4],> 20.6 µM
CCN(CC)CCN1C(=O)C(=O)/C(=C(/O)c2c(C)[nH]c(C(=O)OC)c2C)C1c1ccccc1 (configuration not stated),"activity change, negative = inhibition",[1],2.47%
same,"activity change, negative = inhibition",[2],-8.53%
same,Potency,[4],> 20.6 µM
